TDP1 cell noCPT – qHTS for Inhibitors of human tyrosyl-DNA phosphodiesterase 1 (TDP1): qHTS in cells in absence of CPT. DT40 Tdp1-/- hTDP1 cells, no CPT, ATP luminescence, 48 h. Potency, µM (series often up to 46.2 µM), for inactives: at the top dose activity change, negative = growth inhibition, actives largely listed as inhibitors. 420,000 compounds, 15% hits. AID 686978, 2013; also: potency is read from the fitted curve at half-maximal effect; nearly all actives have a fitted effect of over 55% in size
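Readout: luminescence from CellTiter-Glo after 30 min in the dark at RT. Cells: DT40 Tdp1-/- with stable hTDP1, 400/well. Exposure: compounds alone, ≥48 hr, 37 °C.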
IL1B secr inh – blocks inflammasome-driven IL-1 beta release. THP-1 LPS/ATP IL-1B secretion, AlphaLISA, 16 h; stronger effect = lower value. 360,000 compounds, 4.7% hits. activity change, % at 57.5 µM; in the data active = activity change below about -50%; inconclusive = mostly about -30% to -49%
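Secreted IL-1B measured by AlphaLISA bead assay after 16 h compound exposure of THP-1 cells; compounds (final up to 57.5 uM) added 1 h before LPS (250 ng/mL) and ATP (1.25 mM) stimulation; lower signal means less secretion.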
HT1080-NT tox – kills 2HG-producing HT-1080-NT fibrosarcoma cells; 360,000 compounds, 1.6% hits; HT-1080-NT fibrosarcoma viability, CellTiter-Glo ATP luminescence, 48 h; Potency, µM (doses to about 46.1 µM), for inactives: top-dose activity, negative = less viability, hits mostly cytotoxic;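 also: NT is the 2HG producing partner of a matched IDH1 knockdown line; potency is read from the fitted curve at half-maximal effect; 0% = DMSO-treated cells and -100% = media-only wells without cells; nearly all actives have a fitted effect of over 55% in size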
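HT-1080-NT fibrosarcoma cells (2HG-overproducing), 750 cells/well in RPMI with 5% FBS, dosed after 2 h and incubated 48 h at 37C. CellTiter-Glo luminescence normalized to DMSO and no-cell wells; concentration-response curves fitted and classed.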
12-LOX inh – ALOX12 (human) lipoxygenase inhibition | P18054 | purified 12hLO, xylenol orange hydroperoxide absorbance | Potency, µM (titrated, usually from 108 µM), for the others: top-dose activity change, negative = inhibition, hits mostly inhibitors | 580,000 compounds, 1.1% hits; also: potency is read from the fitted curve at half-maximal effect
Target sequence (P18054 whole entry, looked up): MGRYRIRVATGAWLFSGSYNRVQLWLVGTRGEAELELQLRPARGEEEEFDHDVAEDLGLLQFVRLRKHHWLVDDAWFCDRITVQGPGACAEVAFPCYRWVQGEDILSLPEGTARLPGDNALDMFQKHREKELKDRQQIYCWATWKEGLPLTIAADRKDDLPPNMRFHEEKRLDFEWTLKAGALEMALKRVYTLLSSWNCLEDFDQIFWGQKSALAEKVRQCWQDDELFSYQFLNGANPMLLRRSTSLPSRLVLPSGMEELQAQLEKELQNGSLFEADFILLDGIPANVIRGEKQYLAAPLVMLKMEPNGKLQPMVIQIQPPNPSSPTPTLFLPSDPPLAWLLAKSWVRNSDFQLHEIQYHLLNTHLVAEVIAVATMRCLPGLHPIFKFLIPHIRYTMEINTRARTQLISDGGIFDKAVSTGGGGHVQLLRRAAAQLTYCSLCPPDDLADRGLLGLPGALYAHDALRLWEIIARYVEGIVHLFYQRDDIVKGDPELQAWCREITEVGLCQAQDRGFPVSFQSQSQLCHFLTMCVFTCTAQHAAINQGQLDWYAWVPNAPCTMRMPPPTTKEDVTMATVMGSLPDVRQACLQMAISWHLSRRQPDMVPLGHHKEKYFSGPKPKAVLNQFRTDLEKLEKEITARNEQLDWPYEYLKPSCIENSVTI
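Purified human 12hLO (150 nM final) in 25 mM Hepes, 0.01% Triton X-100, pH 7.0 was preincubated 15 min at room temperature with compound. Then 40 uM arachidonic acid was added, 30 min. Hydroperoxide was read by Fe-XO absorbance ratio 573/405 nm.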
TDP1 cell CPT – growth inhibition of DT40 Tdp1-/-;hTDP1 cells with camptothecin (screen for TDP1 inhibitors). chicken DT40 Tdp1-/-;hTDP1 cells + 20 nM CPT, ATP luminescence, 48 h. Potency, µM (doses to about 46.2 µM), inactives show at the top dose activity change, negative = growth inhibition, actives largely listed as inhibitors. 420,000 compounds, 12% hits. AID 686979; also: potency is read from the fitted curve at half-maximal effect; nearly all actives have a fitted effect of over 55% in size
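Cell growth measured by CellTiter-Glo luminescence after a minimum 48 h, 37 C compound exposure with 20 nM CPT in Tdp1-knockout DT40 cells stably expressing hTDP1, seeded 400/well; qHTS titration format.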
HT1080 IDH1KD tx – toxicity to HT-1080 IDH1 knockdown cells (counter line). 360,000 compounds, 2% hits. Potency, µM (highest dose often 46.1 µM), for inactives: top-dose activity, negative = toxicity, actives largely listed as cytotoxic. HT-1080 IDH1 knockdown viability, ATP luminescence, 48 h;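 also: potency is read from the fitted curve at half-maximal effect; 0% = DMSO wells and -100% = cell-free medium wells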
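Using the IDH1-knockdown HT-1080 line run in the same batch and compound series as the NT line, viability after 48 h at 37 °C was determined by CellTiter-Glo luminescence and expressed as % activity.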
Active calls of the source: *; ? = inconclusive; / = not tested or not shown; [ ] = remark or other dose. The sample as a whole holds a higher share of hits than the screen did. Unless noted, calls follow the shape of the dose curve; as a rule, active = well fitted curve in the direction sought with a large enough effect; inconclusive = small, poorly fitted or top-dose-only effect, or another doubt; inactive = no such curve, though single readings can be large; an effect the other way counts as inactive or inconclusive. Unless noted, % is scaled to controls: 0 for no effect and ±100 for the full control effect.

SMILES	TDP1 cell noCPT	IL1B secr inh	HT1080-NT tox	12-LOX inh	TDP1 cell CPT	HT1080 IDH1KD tx
CCCSc1nnc(NC(=O)Nc2ccc(F)cc2)s1	21µM*	-28	?	0%	21µM*	12µM*
C/C(N)=C(/C#N)C(=O)COC(=O)c1cc(-c2ccc(Br)cc2)nc2ccccc12	9.2µM*	?	?	-3%	15µM*	?
CCc1nccn1CCC(=O)N[C@@H]1COCC[C@@H]1Oc1ccc(F)cc1	/	/	/	26%	/	/
O=c1c2ccc(Cl)cc2nc(-c2ccc([N+](=O)[O-])cc2)n1O	8.2µM*	102	-16%	-13%	8.2µM*	-23%
O=C(NC1CC1)[C@@H]1CN(Cc2ccc(Cl)cc2F)C[C@H]1CO	/	/	/	45µM*	/	/
COC(=O)c1ccc(Nc2nnc(-c3ccc(C)c(S(=O)(=O)N4CCN(C)CC4)c3)c3ccccc23)cc1	23µM*	/	/	?	?	/
COC(=O)C1CCCCN1C(=O)CCc1nnc(CCc2c[nH]c3ccccc23)o1 (configuration not stated)	-30%	-5	10%	-1%	?	2%
O=S(=O)(c1cnc(Cl)c(Cl)c1)N1CCCc2ccccc21	16µM*	-101*	?	16%	18µM*	?
Cc1cccc(NC(=O)c2cc(-c3ccccn3)nc3ccccc23)c1C	13µM*	-27	?	-9%	23µM*	-21%
Cc1ccc(Cl)cc1NC(=O)C[n+]1ccc(Cc2ccc([N+](=O)[O-])cc2)cc1	5.2µM*	-82*	?	?	5.8µM*	-15%
CCCc1cc(CN(C)C(=O)CC2C(=O)NCCN2CCCc2ccccc2)[nH]n1 (configuration not stated)	/	/	/	11%	/	/
O=C1Nc2ccccc2CC12CCN2[S+](=O)([O-])c1cccc(C(F)(F)F)c1 (configuration not stated)	/	/	/	52%	/	/
CCSc1oc(-c2ccco2)nc1S(=O)(=O)c1ccc(C)cc1	?	-12	-10%	?	-14%	-15%
O=C1COc2ccc(-c3cc(-c4ccccc4)c4c(n3)-c3ccccc3OC4)cc2N1	9.2µM*	/	/	-21%	13µM*	/
CC(C)n1nc(OC(C)(C)C(=O)NC2CCC(O)CC2)c2cc(CN3CCOCC3)ccc21 (configuration not stated)	/	/	/	-25%	/	/
CN(C)c1ccc(O)c2c1CC1CC3[C@@H](N(C)C)C(=O)C(C(N)=O)C(=O)[C@]3(O)C(=O)C1C2=O (some centres not stated)	4.1µM*	-20	/	2%	6.5µM*	/
O=C(NCc1ccccc1)C1=NO[C@@H]2CN(Cc3ccncc3)C[C@H]12	/	/	/	4%[176 µM]	/	/
O=C(Nc1ccc2c(c1)oc1ccccc12)N1CCOCC1	?	0	-2%	-7%	-3%	-8%
CCCCn1c(=O)[nH]c(=O)c2c1nc(-c1ccccn1)n2CCC	/	/	/	5%	/	/
CN(Cc1ccccc1)Cc1ccccc1OCC(O)CN1CCCCC1 (configuration not stated)	/	/	/	27%	/	/
COc1ccccc1-c1cc(C(=O)NCCc2ccccc2)no1	15µM*	14	-23%	-17%	13µM*	?
CCOC(=O)C1=C(CC)Nc2ccccc2N/C1=N\S(=O)(=O)c1ccc2ccccc2c1	-15%	37	18µM*	3%	-19%	15µM*
COc1ccc(CCc2ccc3cc(OC)ccc3n2)cc1	?	-55*	-29%	-3%	?	-25%
COC(=O)c1[nH]c2ccc(C)cc2c1NC(=O)CN1CCN(C(=O)c2ccccc2)CC1	?	28	0%	-22%	?	0%
O=C(NCCN1CCC(n2c(=O)[nH]c3ccccc32)CC1)C(c1ccccc1)c1ccccc1	16µM*	-80*	?	?	16µM*	?
CC(O)(c1cccnc1)c1nc(-c2ccc3ccccc3c2)cs1 (configuration not stated)	23µM*	5	?	-17%	21µM*	?
CN(C)c1ccc(CN2CCCC(COc3ccccc3C(=O)N3CCCC3)C2)cc1 (configuration not stated)	/	/	/	21%	/	/

Screens: PubChem BioAssay, National Center for Advancing Translational Sciences (NCATS)
